Source: PubChem BioAssay
Compounds with a hit are over-represented: about 5.5% of the library has one in this group of screens.
Sfp PPTase inh – Sfp phosphopantetheinyl transferase inhibition. AID 1490. 310,000 tested, 3.5% active. Q9F4F7. Potency, µM, for inactives: largest response in the series, negative = inhibition, hits mostly inhibitors. Biochemical Sfp PPTase activity, qHTS;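 also: the enzyme is Sfp with the accession as filed and its product quenches rhodamine fluorescence; potency is read from the fitted curve at half-maximal effect; 0% = enzyme reaction without inhibitor and -100% = no enzyme wells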
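Fluorescence-quenching assay with 15 nM Sfp, 5 uM rhodamine-CoA and 12.5 uM BHQ-2-labelled ybbR peptide in pH 7.6 Hepes/MgCl2 buffer. Enzyme was pre-incubated with compound for 15 min at room temperature. Rate was taken from the 30-min fluorescence change (525/598 nm).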
Giardia kill – kills Giardia lamblia; Giardia lamblia trophozoite viability; activity change, % at 7.66 µM, hits read low; 340,000 tested, 0.15% active; AID 540267; in the data active = activity change below about -80%; inconclusive = between about -30% and that limit;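 also: parasites exposed to compound for two days anaerobically before the ATP read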
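Trophozoites 100 cells/well + cpd; 48 hrs, 37 deg C, anaerobic. ATPLite 1-Step added, 15-30 min RT, luminescence read (ATP-based viability).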
Coupling enz – inhibits coupling enzyme system, counter-screen for aldolase hits; coupling enzyme system counterscreen, AmpLite Red fluorescence; activity change, negative = inhibition, % at 58.2 µM, hits read low; 290,000 tested, 0.67% active; AID 2472; in the data active = activity change below about -30%
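First, compound is pin-transferred into glyceraldehyde-3-phosphate coupling-enzyme reagent at 57.5 uM final and held 10 min at RT. Next, substrate, coupling system and AmpLite Red are added. After 20 min RT, fluorescence (525/598 nm) is read.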
ELG1 repair inh – ELG1-dependent DNA repair inhibition. HEK293T ELG1-luciferase reporter, luminescence, 16 h; DNA damage induced by 5-fluorouridine. 330,000 tested, 2.3% active. AID 504467. Potency, µM (top dose mostly 46.1 µM), for the others: at the highest dose activity change, negative = inhibition, actives largely listed as inhibitors; also: potency is read from the fitted curve at half-maximal effect; nearly all actives have a fitted effect of over 55% in size
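Quantitative HTS, concentration-response format. 2,000 cells/well co-treated with 5-fluorouridine and compound, 16 hr in 5% CO2 at 37 °C; ONE-Glo luminescence read after 30 min.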
* = called active by the depositor; ? = inconclusive; . = no result given; ! = not confirmed by another sample. Unless noted, calls follow the shape of the dose curve; as a rule, active = well fitted curve in the direction sought with a large enough effect; inconclusive = small, poorly fitted or top-dose-only effect, or another doubt; inactive = no such curve, though single readings can be large; an effect the other way counts as inactive or inconclusive. Unless noted, % is scaled to controls: 0 for no effect and ±100 for the full control effect.

SMILES	Sfp PPTase inh	Giardia kill	Coupling enz	ELG1 repair inh
COc1ccc(OC)c(NC(=O)c2nnn(Cc3ccccc3C)c2N)c1	?	24.2	-0.4	11.2µM*
CCc1nc2ccccc2c(C(=O)OCc2nnc(-c3ccccc3)o2)c1C	?	-24.5	5.6	20.6µM*
CC(C)(C)OC(=O)NCCCCCNC(=O)c1nc[nH]c1C(=O)N1CCc2ccccc2C1	.	1.5	.	16.4µM*
COc1ccc(CNC(=O)CCNC(=O)c2ccco2)cc1OC	.	11.7	.	20.2%
CCOC(=O)c1c(NC(=O)c2ccc(C)cc2)sc2c1CC(C)(C)OC2	25.1µM*	-4.0	-3.0	8.2µM*
Cc1ccccc1-n1c(-c2ccoc2C)n[nH]c1=S	-13.1%	-16.7	-1.0	?
CNC(=O)c1nnsc1S(=O)c1ccc(Cl)cc1 (configuration not stated)	12.6µM*	-1.4	1.3	?
O=C(O)CSc1nnc(CNc2cccc(C(F)(F)F)c2)n1Cc1ccco1	39.8µM*	-2.4	11.9	3.3%
CCOc1cccc(=O)c2c(C)n(Cc3ccco3)c(C)c12	39.8µM*	-17.4	-12.7	?
Cc1cc(O)cc2c1O[C@](C)(CCC[C@H](C)CCC[C@H](C)CCCC(C)C)CC2	-11.1%	.	-4.6	.
COc1cccc(NC(=O)CN(C)CC(=O)Nc2ccc(C)c([N+](=O)[O-])c2)c1	-4.6%	-16.7	0.6	18.3µM*
COC(=O)CN1C(=O)S/C(=C/c2ccc(N3CCCCC3)o2)C1=O	7.08µM*	5.2	-42.9*	?
CCCCn1c(=S)[nH]c2ccc(N3CCOCC3)cc2c1=O	?	.	-0.1	-24.2%
O=C(Nc1nncs1)c1cc(-c2ccco2)nc2ccccc12	.	-11.2	.	?
CCOc1ccc(S(=O)(=O)N2CCN(C(=O)c3oc4ccc(OC)cc4c3C)CC2)cc1	.	-9.8	.	20.6µM*
O=C(C1CCCN(S(=O)(=O)c2cccc3nsnc23)C1)N1CCc2ccccc2C1 (configuration not stated)	12.3%	5.4	-0.1	16.4µM*
O=S(=O)(NCCc1ccccc1)c1ccccc1Br	1.0%	1.1	-3.2	.
CCc1ccc(NC(=O)CSc2nc3n[nH]c(C)c3c(=N)n2-c2cccc(OC)c2)cc1	-10.8%	-2.2	0.9	10.3µM*
COc1cccc(CN(C)C(=O)c2ccc(Oc3ccccc3)cc2)c1OC	-6.1%	-20.5	-1.3	25.1%
CCCn1c(CCC(=O)Nc2ccccc2Cc2ccccc2)nc2cc(S(=O)(=O)N3CCOCC3)ccc21	12.1%	7.3	0.3	11.6µM*
CCn1c(CC(=O)Nc2ccccc2F)nnc1SCC(=O)Nc1nncs1	15.2%	24.4	0.1	-4.6%
COc1cc(NC(=O)c2ccc([N+](=O)[O-])o2)ccc1NC(=O)c1ccco1	-1.5%	-95.7*	2.8	-3.3%
Cc1ccc(NC(=O)CC2CCCC2)c(Br)c1	6.4%	-20.9	1.3	?
Cc1ccc(CN2CCc3c(OCc4ccc(F)cc4)cccc3C2=O)cc1	?	1.6	-3.2	5.8µM*
CCC(=O)Oc1ccc2c(c1)CCC1C2CC[C@]2(C)C(OC(=O)CC)CCC12 (some centres not stated)	-9.3%	.	-9.5	.
SMILES	Sfp PPTase inh	Giardia kill	Coupling enz	ELG1 repair inh
[O-]/C(=C(\C(=S)NCc1ccccc1)[n+]1ccccc1)c1ccc(Cl)cc1	-54.6%	-21.0	-0.2	-3.5%
COc1c(Cl)cc(C(=O)NN)cc1Cl	50.1µM*	2.1	-2.3	?
Cc1ccc(NC(=O)c2nc(S(=O)(=O)Cc3ccccc3C)ncc2Cl)cc1C	-15.7%	?	3.5	?
COc1ccccc1Cc1nnc(NC(=O)C2CCN(C(=O)c3ccco3)CC2)s1	44.7µM*	24.5	0.3	-5.9%
O=C(O)CCCNc1cc(N2CCN(C(=O)c3ccco3)CC2)c2noc3c2c1C(=O)c1ccccc1-3	-3.3%	1.7	-18.3	-28.4%
Cc1ccc2nc(/C(C#N)=C\c3cc(O)ccc3[N+](=O)[O-])[nH]c2c1	9.2%	0.3	3.1	11.9%
COC(=O)C1=C(C(=O)OC)[C@@H]2Nc3ccccc3[C@@]23C[C@@H](C(=O)OC)N(S(=O)(=O)c2ccc4c(c2)OCCN4C)C3=N1	29.0%	.	-0.1	.
COc1cc2nc(N3CCNCC3)nc(N)c2cc1OC	-5.0%	15.7	-3.3	18.6%
CC1=NN(c2ccccc2)C(=O)/C1=C/C=C/c1ccccc1	-3.3%	-0.9	-0.3	20.6µM*
CN1CCN(CCCNC(=O)CCC(=O)N2CCOc3ccccc32)CC1	15.2%	4.1	-0.7	?
CCc1ccc(-n2cc(-c3ccc(F)cc3)[n+]3c2SCCC3)cc1	1.4%	0.1	3.9	4.61µM*
CCN(C(=O)COc1cc(=O)n(CC)c2ccccc12)c1cc(Cl)ccc1OC	-17.2%	-17.2	7.9	20.6µM*
Cc1ccc2nc(SCc3nc4ccccc4c(=O)[nH]3)[nH]c2c1	44.7µM*	-0.3	1.0	?
CCC(=Nc1ccccc1O)C1=C(O)CC(c2ccccc2)CC1=O (configuration not stated)	79.4µM*	-14.5	2.5	?
COc1cccc(C2C=C(c3cccs3)Nc3ncnn32)c1OC (configuration not stated)	50.1µM*	-13.1	-21.7	7.8%
COc1ccc(Cl)cc1NC(=O)CN(C)C(=O)C12CC3CC(CC(Cl)(C3)C1)C2	-4.9%	6.5	.	18.3µM*
O=C(C[n+]1cccc(C(=O)N/N=C/c2ccc(Br)cc2)c1)c1ccccc1	.	-14.6	.	15.3%
COc1ccc(Cl)cc1NC(=S)N1CCN(C(=O)c2ccco2)CC1	2.1%	-5.8	2.0	-7.4%
O=C(Oc1c(CN2CCOCC2)cc(Cl)c2cccnc12)c1ccccc1	-6.3%	-20.3	5.5	23.1µM*
CCOC(=O)CCNC(=O)N1CCCC(Cc2ccccc2)(C(=O)OCC)C1 (configuration not stated)	19.9%	-7.8	2.8	-3.5%
NC(=O)c1oc2ccccc2c1NC(=O)c1ccc(F)cc1	7.8%	-11.9	4.5	-8.7%
NC(=O)c1sc2nc3c(cc2c1N)CCCCCC3	31.6µM*	0.6	0.4	?
Cc1ccc2sc(N3CCN(C(=O)c4ccc([N+](=O)[O-])o4)CC3)nc2c1C	.	-29.4	.	-13.3%
CCCN1C(=O)/C(=C/c2c(N3CCNC(=O)C3CC(=O)OCC)nc3c(C)cccn3c2=O)SC1=S (configuration not stated)	-20.7%	-8.9	-2.5	5.8µM*
CC1CCOC(c2coc3ccccc3c2=O)O1 (configuration not stated)	-12.5%	-0.4	1.8	?
SMILES	Sfp PPTase inh	Giardia kill	Coupling enz	ELG1 repair inh
O=C(CSc1n[nH]c(-c2ccncc2)n1)Nc1ccccc1Cl	.	1.5	.	0.0%
COC(=O)CN(Cc1ccco1)S(=O)(=O)c1ccccc1	56.2µM*	-2.5	1.3	11.1%
Cc1c(Cl)cccc1NC(=O)CSc1sc2c(O)cc(=O)[nH]c2c1C#N	?	9.3	-0.5	7.2%
O=C(NC1CCN(C(=O)N2c3ccccc3Sc3ccccc32)CC1)c1ccccc1Cl	13.3%	-7.3	0.3	-20.9%
O=S(=O)(c1ccc(N2CCN(S(=O)(=O)c3ccc4c(c3)OCCO4)CC2)nc1)N1CCCC1	16.7%	16.4	0.6	8.2µM*
CN=c1scc(-c2ccccc2Br)n1/N=C/c1ccc[nH]1	-20.7%	.	-9.7	?
